Measurements taken from the supplement of paper PMC10732440.
± gives the standard deviation of the averaged measurements.

These molecules were tested on Caenorhabditis elegans N2 infected with Nematocida parisii ERTm1 (assay: progeny production relative to DMSO uninfected control; higher = more progeny despite microsporidia infection (inhibition of infection with low host toxicity)). Conditions: infection time 6 days; 40 µM.
Method: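 Bleach-synchronised C. elegans N2 L1 larvae (100 per well) were grown in 96-well plates in K-medium with 5x E. coli OP50 and 15,000 N. parisii spores/uL, plus Pandemic Response Box compound at 100 uM or 40 uM (1% DMSO), for 6 days at 21 C with shaking. Worms were stained with Rose Bengal, scanned on a flatbed scanner and counted with WorMachine. Progeny production is given as % of the DMSO uninfected control (triplicate wells), so higher values mean the compound restores progeny despite infection.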

`C[N+]1(C)CCCC(OC(=O)C(O)(c2ccccc2)c2ccccc2)C1` (centres undefined) and `CN1C(=O)C(c2ccccc2)C(=O)N(c2ccccc2)c2cc(C(F)(F)F)ccc21` (centres undefined) are within error of each other in progeny production: 12.7 ± 11% for the first, 3.86 ± 0.4% for the second.

Compared with `C[C@@]1(O)[C@H](O)[C@@H](CO)O[C@H]1n1ccc2c(N)ncnc21`, `CCCCc1ccc(C(=O)O)nc1` is lower in progeny production: 7.31 ± 1.5% for the first, 3.89 ± 0.63% for the second.

`COC(=O)Nc1nc2ccccc2[nH]1` and `O=C(NC12CC3CC(CC(C3)C1)C2)c1cc2ccccc2[nH]1` are within error of each other in progeny production: 9.55 ± 1.4% for the first, 6.55 ± 3.2% for the second.

`COc1ccccc1CN[C@H]1C2CCN(CC2)[C@H]1C(c1ccccc1)c1ccccc1` and `CC(C)Oc1cccc(NC(=O)c2ccccc2C(F)(F)F)c1` are within error of each other in progeny production: 8.71 ± 4.8% for the first, 3.26 ± 1% for the second.

`CCN1CCN(Cc2nc3ccc([N+](=O)[O-])cc3c(=O)n2-c2ccccc2F)CC1` and `Nc1c(C(=O)NCc2ccco2)c2nc3ccccc3nc2n1CCN1CCCCC1` are within error of each other in progeny production: 6.53 ± 2.2% for the first, 6.14 ± 2.6% for the second.

`NC1(C(=O)O)CCP(=O)(O)CC1` (centres undefined) and `COc1cc(C(C)(C)CCCC(C)C)cc(OC)c1OC` are within error of each other in progeny production: 2.95 ± 1.1% for the first, 5.3 ± 1.8% for the second.

Same assay, conditions: infection time 6 days; 100 µM

First: C[N+]1(C)CCCC(OC(=O)C(O)(c2ccccc2)c2ccccc2)C1 (centres undefined)
Second: CN1C(=O)C(c2ccccc2)C(=O)N(c2ccccc2)c2cc(C(F)(F)F)ccc21 (centres undefined)
The progeny production of the first is lower: 4.14 ± 1.8% for the first, 8.44 ± 2% for the second.

`C[C@@]1(O)[C@H](O)[C@@H](CO)O[C@H]1n1ccc2c(N)ncnc21` and `CCCCc1ccc(C(=O)O)nc1` are within error of each other in progeny production: 15.4 ± 2% for the first, 18.3 ± 10% for the second.

`COC(=O)Nc1nc2ccccc2[nH]1` and `O=C(NC12CC3CC(CC(C3)C1)C2)c1cc2ccccc2[nH]1` are within error of each other in progeny production: 19.7 ± 17% for the first, 5.96 ± 4% for the second.

`COc1ccccc1CN[C@H]1C2CCN(CC2)[C@H]1C(c1ccccc1)c1ccccc1` and `CC(C)Oc1cccc(NC(=O)c2ccccc2C(F)(F)F)c1` are within error of each other in progeny production: 16.1 ± 5.7% for the first, 18.9 ± 12% for the second.

`CCN1CCN(Cc2nc3ccc([N+](=O)[O-])cc3c(=O)n2-c2ccccc2F)CC1` and `Nc1c(C(=O)NCc2ccco2)c2nc3ccccc3nc2n1CCN1CCCCC1` are within error of each other in progeny production: 16.4 ± 6.8% for the first, 8.06 ± 4% for the second.

`NC1(C(=O)O)CCP(=O)(O)CC1` (centres undefined) and `COc1cc(C(C)(C)CCCC(C)C)cc(OC)c1OC` are within error of each other in progeny production: 16.6 ± 16% for the first, 12.1 ± 4.9% for the second.
